# Source: PubChem (Fisher Drug Discovery Resource Center)
# mcGAS lum = cyclic GMP-AMP synthase inhibitors, mouse, primary biochemical chemiluminescence; 160,000 tested, 0.15% active; Q8C6L5; inhibition, % at 12.5 µM; recombinant cGAS, Kinase-Glo ATP depletion luminescence
# Target sequence (Q8C6L5 whole entry, looked up): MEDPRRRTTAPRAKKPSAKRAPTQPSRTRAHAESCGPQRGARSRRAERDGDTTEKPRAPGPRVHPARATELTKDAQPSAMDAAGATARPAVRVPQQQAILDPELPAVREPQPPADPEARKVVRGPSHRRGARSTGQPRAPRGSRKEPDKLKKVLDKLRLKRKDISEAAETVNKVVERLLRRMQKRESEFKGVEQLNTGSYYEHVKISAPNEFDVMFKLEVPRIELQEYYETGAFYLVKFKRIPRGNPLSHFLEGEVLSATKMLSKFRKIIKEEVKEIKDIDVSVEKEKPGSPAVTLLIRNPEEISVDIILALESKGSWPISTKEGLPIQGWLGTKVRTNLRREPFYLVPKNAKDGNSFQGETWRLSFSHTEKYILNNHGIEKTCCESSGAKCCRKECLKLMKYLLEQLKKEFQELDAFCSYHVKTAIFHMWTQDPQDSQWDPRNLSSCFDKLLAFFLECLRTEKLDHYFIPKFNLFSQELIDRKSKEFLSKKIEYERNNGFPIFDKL
# NPYLR7 agonist = agonists of mosquito NPYLR7 receptor, primary screen, cell-based, Aedes aegypti, calcium fluorescence, mosquito biting behavior; Aedes aegypti neuropeptide Y-like receptor 7 (NPYLR7); HEK293T NPYLR7/Galpha15, GCaMP6s calcium fluorescence; activation, % at 10 µM; 270,000 tested, 0.15% active; AID 1259423, 2018; in the data active means activation above about 40%
# hcGAS lum = Primary biochemical luminescence assay for human cyclic GMP-AMP synthase inhibitors; recombinant h-cGAS, ATP depletion, Kinase-Glo luminescence; inhibition, % at 12.5 µM; 290,000 tested, 0.081% active; AID 1259398, 2018
# Numbers stand for hits; – = inactive; · = no result given. Rows were chosen to be rich in hits. Some 0.3% of all compounds tested hit in one or more screens of this group. Unless noted, no stated cut-off is given here; in the data, active means inhibition above about 40%; inactive means the rest.
SMILES,mcGAS lum,NPYLR7 agonist,hcGAS lum
Cc1nc(=O)c(-c2ccccc2)c(C)n1-c1ccccc1,·,–,–
NC(=NCCC[C@H](N)C(=O)O)NO,57.7,–,–
CCN(C(=O)c1sc(NC(=O)CCl)c(C#N)c1C)C1CCCCC1,–,–,–
COCCn1cc(NC(=O)N2CCN(C)CC2)c2ccccc21,·,–,–
O=C(O)C1(C(=O)O)CCC1.[NH2-].[NH2-].[Pt+2],–,–,–
CCC(C(=O)N1CCN(c2nc(-c3cccc(C(F)(F)F)c3)nc(C)c2Cc2ccccc2)CC1)c1ccccc1 (centres undefined),–,–,–
CCOc1ccccc1/C=C/C(=O)Nc1ccc(C(=O)N(C)C)cc1,·,–,–
O=C1C(Cl)=C(N2CCOCC2)C(=O)N1c1ccccc1F,·,–,–
CC(C)OC(=O)C(C(=O)C(F)(F)F)c1cc(NS(=O)(=O)c2ccc(Cl)cc2)ccc1O (centres undefined),·,43.9,–
CCC1=NN2C(=N)/C(=C\c3ccc(OC)c(OC)c3OC)C(=O)N=C2S1,43.7,–,–
COc1ccc(N2C(=O)CC(N(C)Cc3ccc(C)o3)C2=O)cc1OC (centres undefined),·,–,–
C=CCOc1ccc(C=C2COc3ccccc3C2=O)cc1OC,46.4,–,–
CCCc1ccccc1N1C(=O)CSC1c1ccc(NC(=O)CCl)cc1 (centres undefined),–,42,–
Cc1cccc(C)c1NC(=O)CSc1nnc(N2CCCC2)n1C1CC1,·,–,–
CN(c1ccccc1)S(=O)(=O)c1cccc(NS(=O)(=O)c2cc(Cl)ccc2Cl)c1,·,–,–
O=C(NCCc1cc(Cl)cc(Cl)c1)c1cc[nH]c(=O)c1,·,–,–
COc1cc(C=C(C#N)S(=O)(=O)c2ccc(F)cc2)cc(Br)c1O,·,183,–
CC(=O)c1ccc(NC(=O)Cn2nc(C3CCN(S(C)(=O)=O)CC3)n(C)c2=O)cc1,–,–,–
CC(=O)N1N=C(c2ccccc2)OC1C(=O)NCc1cccc2ccccc12 (centres undefined),·,–,–
Cc1cccc(C=C(C#N)C(=O)C(C)(C)C)c1,–,–,–
Cc1cc(C(=O)N2CCC3(CCCc4ccccc43)C2)nn1-c1ccccc1 (centres undefined),·,–,–
COc1ccc(-c2cnn(CCC(N)=O)c2)c(C)c1,·,47,–
O=C(NCCSc1ccc(Cl)cc1)c1ccc2c(=O)n3c(nc2c1)CCC3,·,82,–
Cc1ccc(C)n1-c1sccc1C(=O)O,86.2,–,43.6
COc1cccc(CN2C(=O)c3cccc(N)c3C2=O)c1,·,43,–
SMILES,mcGAS lum,NPYLR7 agonist,hcGAS lum
CCN1CCN(C(=O)c2ccc(Cn3ccsc3=NC(=O)c3ccc(OC)c(OC)c3)o2)CC1,·,45,–
CC(c1ccccn1)N(C)Cc1ccc(F)cc1Cl (centres undefined),·,–,–
CC(C)c1ccc(S(=O)(=O)N=C2C=C(Cl)C(=O)c3ccccc32)cc1,·,–,–
CCn1cc(C#N)c(=O)n(CCN2C(=O)c3ccccc3S2(=O)=O)c1=O,·,–,–
NC(=O)N/N=C\c1c[nH]c2ccccc12,–,–,–
COc1cccc(CN(C(=O)c2cccc(F)c2)C2CC2)c1OCc1nc(CO)cs1,–,–,–
N#CC(C#N)=C1C=C2C=C(N3CCCCC3)CCC2CC1 (centres undefined),–,116,–
COCC(=O)N1CCC(C(NC(=O)c2cccc(C)c2)C(=O)NCc2ccco2)CC1 (centres undefined),–,–,–
CN(C)CCN1CC(C(=O)N(C)Cc2nc3ccc(F)cc3[nH]2)CC1=O (centres undefined),·,–,–
Cc1cc(=O)[nH]c(NN=C2CCCc3ccccc32)n1,–,–,–
O=C(c1ccc(Cn2cccn2)o1)N1CC(c2ccncc2)C1,–,–,–
Cc1cc(C)nc(SCc2cc(=O)c(OC(=O)Cc3ccc([N+](=O)[O-])cc3)co2)n1,–,–,–
CC1C(=O)N(c2ccc(F)cc2F)CCN1C(=O)c1cccc(Br)c1 (centres undefined),–,–,–
COc1ccc(-c2csc3ncn(CC(O)COc4ccccc4)c(=O)c23)cc1 (centres undefined),–,–,–
CNC[C@@H](O)c1ccc(O)c(O)c1,·,55,–
Cc1cccc(OC(C)C(=O)NCCCn2nc(-c3ccccc3)ccc2=O)c1C (centres undefined),·,–,–
CCOc1ccc(-c2nnc(NC(=O)Cc3cccc4ccccc34)o2)cc1,–,–,–
CC(c1ccc(F)cc1)N1CCC(C(=O)NC2CCCCC2)CC1 (centres undefined),·,–,–
COc1cc(/C=C/c2nc3ccccc3o2)cc(Cl)c1O,–,334,–
N#CC(C#N)=C1C=C2CC(=NCc3ccccc3)CCC2CC1 (centres undefined),·,–,–
C#CCN1CCC(C(=O)NCC(C)(C)NC(C)c2ccccc2)CC1 (centres undefined),·,–,–
COc1ccc2nc(CN3CCN(C(=O)C4(c5cccs5)CCCC4)CC3)[nH]c2c1,·,–,–
CC(C)(C)NC(=O)NC(=O)CNc1ccc(C(F)(F)F)cc1,–,–,–
Cc1nccc(-c2cccc(NC(=O)C3CCC3)c2)n1,·,–,–
CCC(C(=O)N1CCN(CC(OCc2ccc(C(=O)OC)cc2)c2ccc(Cl)cc2)CC1)c1ccccc1 (centres undefined),88,·,–
SMILES,mcGAS lum,NPYLR7 agonist,hcGAS lum
Cc1ccc(-c2ccc(/C=N\Nc3nc4nonc4nc3Nc3ccc(Br)cc3)o2)cc1Cl,84,–,–
Cc1sc2ncnc(N/N=C\c3ccccc3O)c2c1C,·,–,–
N#CC(C#N)=c1c2nn(Cc3ccccc3)nc2c(=C(C#N)C#N)c2nn(Cc3ccccc3)nc12,–,–,–
Cc1ccc(NC(=O)CC2CSc3nc4c(cnn4-c4ccccc4)c(=O)n32)cc1C (centres undefined),–,–,–
CCc1nc(N=C(N)N)nc2cc(C)ccc12,·,62.0,–
Cc1cc(C)c2cc3c(cc2n1)CCN3CC(O)CO (centres undefined),·,188,–
O=C(CC1SC(=O)NC1=O)Oc1ccc(/C=C2\SC(=O)NC2=S)cc1 (centres undefined),·,158,44
COc1cc(C=C(C#N)C(N)=O)cc(OC)c1O,·,–,–
O=C1C(Cl)=C(N2CCOCC2)C(=O)N1c1ccc(Cl)c(Cl)c1,50,–,–
CC(=O)Nc1nc(COC(=O)c2[nH]c(C)c(C(=O)OC(C)C)c2C)cs1,–,45.6,–
Cc1cc(N2CCCCCC2)n2c(nc3ccccc32)c1C#N,–,–,–
O=[N+]([O-])c1ccc(-n2nc3ccc4nonc4c3n2)cc1,–,81,–
CCCCC(=O)Oc1ccccc1C(=O)O,–,·,–
COc1cc(/C=C2\C(=N)N3N=CSC3=NC2=O)cc(Br)c1OC(=O)c1ccco1,·,49,–
O=[N+]([O-])c1cc(S(=O)(=O)C(F)(F)F)ccc1Sc1nnnn1-c1ccccc1,–,–,–
Cc1cc(NC(=O)CSc2nc3c(-c4ccccc4)c(C)nn3c(=O)[nH]2)no1,–,–,46
COc1ccc(NC(=O)N2CCN(c3nc(C)nc(C)c3Cc3ccccc3Cl)CC2)c(OC)c1,–,·,–
